Assay outcomes from PubChem BioAssay.
In the library only some 14% were active in any assay of this set; here they are far more common.
Sm TGR block: qHTS Assay for the Inhibitors of Schistosoma Mansoni Peroxiredoxins; Schistosoma mansoni thioredoxin glutathione reductase (TGR), Q962Y6; purified TGR, DTNB reduction, TNB absorbance 405 nm; Potency, µM (top dose mostly 114 µM), inactives show top-dose activity change, negative = inhibition, usual class: inhibitors; hit rate 3% among 360,000; AID 485364, 2010; also: potency is read from the fitted curve at half-maximal effect; nearly all actives have a fitted effect of over 60% in size
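First, TGR (20 nM dispensed) and NADPH were mixed with compound. Second, a 15 min room-temperature incubation followed. Third, further NADPH and then DTNB were added to start the reaction. Finally, TNB absorbance was monitored kinetically.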
HCMV inh: qHTS Assay for inhibitors of the human cytomegalovirus (HCMV). AID 1259415, 2018. hit rate 4.5% among 410,000. HFF cells, HCMV-luciferase reporter, 72 h; active compounds read low. activity change, negative = inhibition, % at 57.5 µM; in the data active = activity change below about -60%; inconclusive = no clear call, values can overlap the other calls; inactive = above about -39%
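Steps: HFFs plated, 16 h 37C; compounds added; HCMV-luciferase added to MOI 1 PFU/cell; 72 h 37C; OneGlo reagent, 5 min room temperature; luminescence read, normalized to controls.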
FBPA Giardia inh: qHTS Assay for Inhibitors of Fructose-1,6-bisphosphate Aldolase from Giardia Lamblia. A8B2U2. purified Giardia FBPA. Potency, µM (doses to about 59.6 µM), inactives show at the top dose activity, negative = inhibition, hits mostly inhibitors. hit rate 0.71% among 290,000. AID 2451, 2010; also: potency is read from the fitted curve at half-maximal effect; nearly all actives have a fitted effect of over 55% in size
Target sequence (A8B2U2 whole entry, looked up): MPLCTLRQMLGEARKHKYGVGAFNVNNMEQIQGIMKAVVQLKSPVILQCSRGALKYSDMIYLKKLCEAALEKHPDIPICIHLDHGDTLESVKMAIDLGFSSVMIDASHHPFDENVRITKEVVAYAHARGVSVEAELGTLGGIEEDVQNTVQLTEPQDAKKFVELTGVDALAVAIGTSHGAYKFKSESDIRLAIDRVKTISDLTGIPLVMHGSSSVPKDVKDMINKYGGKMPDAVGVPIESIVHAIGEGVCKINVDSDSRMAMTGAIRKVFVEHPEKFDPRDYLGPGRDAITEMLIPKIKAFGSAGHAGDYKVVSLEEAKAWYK
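Giardia FBPA (40 nM reagent) was preincubated 10 min at RT with compound (up to 57.5 uM final), then substrate plus GAPDH/TPI/NAD/arsenate coupling system with diaphorase/resazurin was added; resorufin fluorescence (525/598 nm) was read after 20 min.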
Pf growth 96h: Primary qHTS for delayed death inhibitors of the malarial parasite plastid, 96 hour incubation | AID 504834, 2011 | Potency, µM (highest dose often 28.7 µM), for inactives: at the highest dose activity change, negative = inhibition, most hits filed as inhibitors | hit rate 6.9% among 320,000 | P. falciparum luciferase reporter growth, 96 h; also: potency is read from the fitted curve at half-maximal effect
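Infected RBCs, 2% Hct / 0.05% parasitemia final; luciferase-reporter P. falciparum; cpd 96 h, 37 C, 5% CO2; luciferase detection reagent; luminescence.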
Pf growth 48h: Primary qHTS for delayed death inhibitors of the malarial parasite plastid, 48 hour incubation. AID 504832, 2011. Potency, µM (titrated, usually from 28.7 µM), for inactives: at the top dose activity change, negative = inhibition, hits mostly inhibitors. hit rate 5.9% among 310,000. P. falciparum luciferase growth in erythrocytes, 48 h; also: potency is read from the fitted curve at half-maximal effect
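Read-out is firefly luciferase luminescence from an integrated reporter in P. falciparum, so falling signal marks reduced parasite growth. Infected erythrocytes were at 2% hematocrit and 0.1% parasitemia (final) in Albumax-supplemented RPMI 1640.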
The depositor's hits bear a star; u = inconclusive; x = no result shown; ! = a repeat was not active. Unless noted, calls follow the shape of the dose curve; as a rule, active = well fitted curve in the direction sought with a large enough effect; inconclusive = small, poorly fitted or top-dose-only effect, or another doubt; inactive = no such curve, though single readings can be large; an effect the other way counts as inactive or inconclusive. % is scaled to controls: 0 for no effect and ±100 for the full control effect.

SMILES	Sm TGR block	HCMV inh	FBPA Giardia inh	Pf growth 96h	Pf growth 48h
Clc1ccccc1Oc1cnc2ccccc2n1	8%	-28	-1%	-21%	2.6µM*
C[N+]1=C2CCCCCN2C(O)(c2ccccc2)C1 (centres undefined)	-18%	3	-5%	8.3µM*	16%
O=C(NCc1ccccc1)Nc1cccn(Cc2ccccc2)c1=O	2%	u	-7%	8%	-6%
C=CCn1c(SCc2c(C)noc2C)nc2cc(C(=O)O)ccc2c1=O	4%	94	14%	x	-7%
Cc1cnc([N+](=O)[O-])n1CCOC(=O)NC(=O)c1ccc(C(F)(F)F)cc1	1%	39	0%	u	-9%
Cn1c(-c2ccccc2)cnc1SCC(=O)NCc1ccco1	40µM*	-30	-1%	x	-5%
CC(=O)Nc1ccc(N2C(C(C)=O)=NN(c3ccccc3)C2c2cccs2)cc1 (centres undefined)	10%	5	0%	u	u
CCC1CCc2sc(C(=O)O)cc2C1 (centres undefined)	2%	-1	8%	3.3µM*	6%
COc1ccccc1NC(=O)N(Cc1ccccc1)c1ccccn1	5%	5	-6%	u	12µM*
CCOc1ccc(C(=O)Nc2ccccc2C(=O)OCc2cc(=O)n3nc(C4CC4)sc3n2)cc1	-5%	15	x	x	x
Cc1ccc(S(=O)(=O)/C(=C/Cl)NC(=O)c2ccccc2)cc1	40µM*	-66*	-6%	u	-15%
CCC(C(=O)NCc1ccccn1)n1c2ccccc2c2nc(=O)cc(C)n21 (centres undefined)	-6%	-13	x	1%	7%
CC(C)CNC(=O)c1ccccc1NC(=O)c1ccc(CSc2ccccc2)cc1	-3%	114	0%	10µM*	13µM*
Cc1ccc(C)c(NC(=S)Nc2cccc3cnccc23)c1	u	-34	u	9.3µM*	u
Cc1cc(C)c(C)c(S(=O)(=O)N2CCN(C(=O)CNC(=O)c3ccco3)CC2)c1C	3%	-27	x	5%	8%
OCc1ccccc1SSc1ccccc1CO	x	-98*	x	x	x
COc1cc2c3nnc(-c4ccc(F)cc4)c-3cn(Cc3ccccc3)c2cc1OC	1%	32	18%	0.41µM*	u
C[C@]12CCCCC3=CC(=O)C=C[C@@]31OCC2	x	0	x	x	x
CCC(C)C(NC)C(=O)O (centres undefined)	x	x	-8%	x	x
CC1=C(C(N)=O)N2C(=O)[C@@H](NC(=O)Cc3ccccc3)C2SC1 (some centres undefined)	x	x	0%	x	x
Cc1ccc(NC(=O)Cn2c(=O)n(CCCCC(=O)NCCc3ccccc3)c(=O)c3ccccc32)c(C)c1	u	-4	x	x	x
Cc1ccc(/C=C/C(=O)c2ccccc2O)cc1	-13%	9	2%	24%	52%
O=C1NCCN(Cc2ccc(F)cc2)C1CC(=O)N1CC=C(c2ccccc2)CC1 (centres undefined)	35µM*	0	-22%	2%	-10%
CCOC(=O)c1ccccc1-n1c(C)cc(C2N=C(N)Nc3nc4ccccc4n32)c1C (centres undefined)	6%	u	3%	1.7µM*	x
COCCCNC(=O)C[C@H]1C[C@H](C(=O)N2CCCCC2)[C@@]2(CCc3ccccc3)c3[nH]c4cc(-c5ccco5)ccc4c3CCN2C1=O	x	-28	x	x	x
SMILES	Sm TGR block	HCMV inh	FBPA Giardia inh	Pf growth 96h	Pf growth 48h
Cc1cc2nc(C3CCCCC3)c(Cc3cccc(F)c3)n2c(C)c1Br	x	-27	x	x	x
CCCCc1ccc(/C=C2\C(=O)c3ccccc3C(O)=C2C(=O)OCC)cc1	11µM*	x	u	u	u
O=C1NCC(COCc2ccccc2)O1 (centres undefined)	0%	0	-1%	5.2µM*	13%
COc1ccc(Oc2cc(NC(=O)c3nn(C)cc3[N+](=O)[O-])cc([N+](=O)[O-])c2)cc1	-23%	-110*	-3%	-10%	x
CCCCNCCCOc1cc(Cl)ccc1Cl	-1%	-1	4%	6.6µM*	x
O=C(Nc1nccs1)c1cc(-c2ccccc2)nc2ccccc12	1%	-32	-3%	3.3µM*	2.6µM*
CC1(C(=O)NNC(=O)c2ccc(=O)oc2)CC1Br (centres undefined)	10µM*	-6	12%	79%	65%
CCCCNC(=O)C(NC(=O)c1ccccc1)C(=O)c1ccccc1 (centres undefined)	x	-6	x	x	x
C=CCNC(=O)C1CCN(S(=O)(=O)c2ccc(Br)cc2)CC1	4%	-17	8%	x	10µM*
COc1cccc(NC(=O)C(=O)NCCC2CCCCN2S(=O)(=O)c2cccs2)c1 (centres undefined)	-7%	x	x	41%	32%
Cc1c(C(=O)N2CCN(c3ccccc3F)CC2)sc2nc(-c3ccccc3)cn12	12%	-32	2%	1.9µM*	2%
O=C(CCn1c(=O)oc2cc(Cl)ccc21)Nc1ccc(N2CCOCC2)cc1	-4%	-30	8%	13%	-15%
COc1ccc(NC(=O)C2CCN(S(=O)(=O)c3ccc(OC)c(OC)c3)CC2)cc1	3%	9	2%	u	x
Cc1ccc2[nH]c(=O)c3cc(C(=O)NCCCN4CCC(C)CC4)sc3c2c1	7%	-20	x	x	x
COc1cccc([C@@H]2Oc3ccc(OC)cc3C[C@H]2OC(=O)Nc2ccc(OC(F)F)cc2)c1	x	x	-6%	x	x
CC(=O)O[C@@]1(C(C)=O)CCC2C3C=C(C)C4=CC(=O)CCC4(C)C3CCC21C (some centres undefined)	x	x	-5%	x	x
COc1ccc(Br)cc1CNC(=O)CCCc1cn(C)c2ccccc12	-3%	-11	0%	12µM*	-7%
Cc1ccc(S(=O)(=O)N(C)C)cc1-n1c(SCC(=O)Nc2ccc(F)cc2Cl)nc2ccccc2c1=O	0%	-34	-7%	u	13µM*
Cc1ccc(-c2cc(C(=O)N3CCC(C)CC3)c3ccccc3n2)cc1	4%	-71*	x	u	-5%
COc1ccc(-n2c(/C=C/c3cccc(C(F)(F)F)c3)nc3ccccc3c2=O)cc1Cl	4%	24	x	x	x
O=C1C2ON(c3ccccc3)C(c3ccncc3)C2C(=O)N1c1ccc(Br)cc1 (centres undefined)	45µM*	-7	0%	4%	-19%
O=C(NC1CCCCCC1)C(=S)NCc1ccccc1	x	7	-26%	u	21%
CCC1=C(OC(=O)N(CC)CC)N2C(=O)OC(=NCC3CC3)[C@]2(Cc2ccccc2)[C@H]2C1=CC[C@H]1C(=O)N(c3ccccc3)C(=O)[C@H]12	-14%	27	-10%	2.9µM*	2.6µM*
COC(=O)C1=C(O)/C(=C\c2ccc(CNS(=O)(=O)c3ccccc3)o2)N=C1C	40µM*	-21	u	103%	18%
